Measured values taken from PubChem BioAssay (Tox21).
Several values for one entry are separate records, joined by “and”; a condition that tells them apart may be missing. Identical values can stand only once. Records with an inconclusive call do not appear. Entries that show only a call come without a potency. Where a structure was tested more than once in an assay, its records may differ in their call. Activity calls are given as the source filed them. Calls come from the whole dose curve; as a rule, active = well fitted activation curve with a large enough effect in the repeat runs; inconclusive = weak or mixed curves; inactive = flat fitted curve, though single readings scatter.

Assay: A CellTox Green Cytotoxicity Assay to monitor cytotoxicity in HepG2 cells - 8 hour (AID 1224890); note: nearly all actives have a fitted effect of over 45% in size
Conditions: CellTox Green fluorescence; series mostly up to 76.8 µM
Excerpt: National Center for Advancing Translational Sciences [NCATS]
NIH Chemical Genomics Center [NCGC]
U.S. Environmental Protection Agency [EPA]
National Institutes of Environmental Health Sciences [NIEHS]
National Toxicology Program [NTP]
Cell-based models are critical for drug discovery. Determining the natural cytotoxic effects resulting from test compounds is an essential research activity. A CellTox Green Cytotoxicity Assay to monitor cytotoxicity in real time of continues cell culture during 40 hours of the compound treatment was used to screen Tox21 10K library compounds in HepG2 cells. CellTox Green Cytotoxicity Assay is a nonlytic, homogeneous, biofluorescent method to measure cytotoxicity in cell culture after experimental manipulation. The assay system uses a proprietary asymmetric cyanine dye that is excluded from viable cells but preferentially stains the dead cell's DNA. […] Viable cells produce no appreciable increases in fluorescence. Therefore, the fluorescence signal produced by the binding interaction with dead cell DNA is proportional to cytotoxicity.
The mixture of HepG2 cell suspension and reagents were dispensed at 600cells/6 ul/well in 1536-well tissue culture treated black solid bottom plates using a Multidrop dispenser. After the assay plates were incubated at a 37 C/5% CO2 incubator for 5 hours, 23 nL of compounds dissolved in DMSO, positive and negative controls was transferred to the assay plate by a pintool work station. The plates were incubated at 37 C for 40 hours. The fluorescence intensity were measured at 0h, 8h, 16h, 24h, 32h and 40h time points using ViewLux plate reader during compound treatment.
Potency is the fitted concentration of half-maximal effect.

Structure (SMILES)	Potency
NC(=O)NC1NC(=O)NC1=O (stereo not given)	inactive
COc1c2occc2cc2ccc(=O)oc12	inactive
Nc1ccn([C@H]2CC[C@@H](CO)O2)c(=O)n1	inactive
CCCC(O)C(CC)CO (stereo not given)	inactive
c1ccc2[nH]ccc2c1	inactive
O=c1cc[nH]c(=S)[nH]1	inactive
C/C=C/c1ccc(OC)cc1	inactive
NC(=O)c1cnccn1	inactive
CCCCC1C(=O)N(c2ccccc2)N(c2ccccc2)C1=O	inactive
OCCc1ccccc1	inactive
CCCC(CCC)C(=O)O	inactive
CC(=O)OCC(COC(C)=O)OC(C)=O	inactive
NS(=O)(=O)c1cc(C(=O)O)c(NCc2ccco2)cc1Cl	inactive
Cc1ccc(O)cc1	inactive
O=C(O)C(=O)O	inactive
NC(=O)c1ccccc1O	inactive
O=C(O)c1[nH]n(-c2ccc(S(=O)(=O)O)cc2)c(=O)c1N=Nc1ccc(S(=O)(=O)O)cc1	inactive
O=C(O)c1cc(N=Nc2ccc(S(=O)(=O)Nc3ccccn3)cc2)ccc1O	inactive
O=NO	inactive
Cn1cc[nH]c1=S	inactive

Structure (SMILES)	Potency
O=C(c1ccccc1)c1ccccc1	inactive
O=C1NC(=O)c2ccccc21	inactive
CC(=O)Nc1nnc(S(N)(=O)=O)s1	inactive
O=C(O)CCC(=O)O	inactive
Nc1ccc(O)c(C(=O)O)c1	inactive
CC(O)CN(CCN(CC(C)O)CC(C)O)CC(C)O (stereo not given)	inactive
Cc1ccc(C)c(OCCCC(C)(C)C(=O)O)c1	inactive
Nc1ccc(C(=O)O)cc1	inactive
NC(N)=NC(=O)c1nc(Cl)c(N)nc1N	inactive
CCCCCCCCCCCCCCCC(=O)O	inactive
CC(C)[C@@H]1CC[C@@H](C)C[C@H]1O	inactive
O=S(=O)(O)NC1CCCCC1	inactive
Cc1ccc(S(=O)(=O)NC(=O)NN2CCCCCC2)cc1	inactive
Nc1ccc(S(=O)(=O)Nc2nccs2)cc1	inactive and 43.6 µM (active)
Oc1ccc(/C=C/c2cc(O)cc(O)c2)cc1	inactive
CC(C)(Oc1ccc(C2CC2(Cl)Cl)cc1)C(=O)O (stereo not given)	inactive
O=C(O)CCCCCCCC(=O)O	inactive
O=C(O)CS	inactive
Cn1c(=O)c2[nH]cnc2n(C)c1=O	inactive
CC(O)CO (stereo not given)	inactive
